# Rows were chosen to be rich in hits. Some 11% of all compounds tested hit in one or more screens of this group.
# USP28 inh: inhibitors of human USP28 deubiquitinase | 3% of 47,000 active | inhibition, % at 25 µM | purified USP28, Ub-rhodamine cleavage fluorescence, 30 min | AID 1645857, 2021
# USP30 inh: inhibitors of human USP30 deubiquitinase; inhibition, % at 25 µM; Ubiquitin carboxyl-terminal hydrolase 30 (Homo sapiens), Q70CQ3; 5.3% of 47,000 active; AID 1645860, 2021; purified USP30, Ub-rhodamine cleavage fluorescence
# OTUD3 block: inhibitors of human OTUD3 deubiquitinase. 0.7% of 47,000 active. OTU domain-containing protein 3 (Homo sapiens), Q5T2D3. inhibition, % at 25 µM. purified OTUD3, Ub-rhodamine fluorescence, 2 h
# USP17 block: inhibitors of human USP17 deubiquitinase; purified USP17, Ub-rhodamine cleavage fluorescence, 3 h; inhibition, % at 50 µM; 6.5% of 47,000 active; Ubiquitin carboxyl-terminal hydrolase 17-like protein 5 (Homo sapiens), A8MUK1
# Target sequence (A8MUK1 whole entry, looked up): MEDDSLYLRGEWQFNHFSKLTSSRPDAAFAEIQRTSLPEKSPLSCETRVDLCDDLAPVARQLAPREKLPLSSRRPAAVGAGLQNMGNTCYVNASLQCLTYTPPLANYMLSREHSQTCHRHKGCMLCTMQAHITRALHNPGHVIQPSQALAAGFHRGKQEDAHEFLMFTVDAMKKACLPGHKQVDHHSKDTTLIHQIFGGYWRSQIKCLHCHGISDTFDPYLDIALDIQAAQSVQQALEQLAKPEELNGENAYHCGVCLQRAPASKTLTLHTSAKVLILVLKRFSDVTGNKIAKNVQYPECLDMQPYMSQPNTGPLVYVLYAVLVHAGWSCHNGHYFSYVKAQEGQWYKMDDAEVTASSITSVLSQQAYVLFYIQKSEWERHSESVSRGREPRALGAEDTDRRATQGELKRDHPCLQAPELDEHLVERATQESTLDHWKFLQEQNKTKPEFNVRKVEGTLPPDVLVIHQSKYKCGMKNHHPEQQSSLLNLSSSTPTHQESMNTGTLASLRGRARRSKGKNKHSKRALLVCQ
# The depositor's hits bear a star; . = not tested or not shown. No stated cut-off is given here; in the data, active means inhibition above about 30%; inactive means the rest.
SMILES,USP28 inh,USP30 inh,OTUD3 block,USP17 block
Cc1nc(N[C@@H](Cc2ccccc2)C(=O)O)c2oc3ccccc3c2n1,0,-8,3,4
Cc1nc2c(-c3ccccc3)noc2c(=O)n1CC(=O)O,8,31*,21,8
COc1ccc(CNC(=O)c2snc(-c3ccncc3)c2N)cc1,-12,-16,-14,-72
O=C(Nc1ccc(Cl)cc1F)C1CC(=O)N(CCc2ccccc2)C1 (centres undefined),-3,-12,-4,-1
C=C1C[C@@]23CCC4[C@@](C)(CCC[C@@]4(C)C(=O)O[C@@H]4O[C@H](CO)[C@@H](O)[C@H](O)[C@H]4O)C2CC[C@]1(O[C@@H]1O[C@H](CO)[C@@H](O)[C@H](O[C@@H]2O[C@H](CO)[C@@H](O)[C@H](O)[C@H]2O)[C@H]1O[C@@H]1O[C@H](CO)[C@@H](O)[C@H](O)[C@H]1O)C3 (some centres undefined),-3,8,-4,-29
COc1ccc(CCNC(=O)CSc2nnc(NC(=O)c3ccccc3OC)s2)cc1OC,12,32*,22,9
O=C1CC(c2ccco2)Cc2nc(N3CCc4ccccc43)ncc21 (centres undefined),22,-8,30,37*
COc1ccc(C(=O)CSc2ccc3nnc(-c4cccnc4)n3n2)cc1,-21,-19,-10,-7
Cc1sc(NC(=O)CN2CCc3ccccc3C2)nc1-c1ccc2c(c1)CCN2C(=O)c1cccc(F)c1,-25,-65,-28,21
CN=C(N)NCCC/C=C/CCCC(C)CC(C)C1OC(=O)/C=C/C(C)C(O)CC(O)C(C)C(O)CCC(C)C(O)CC2(O)OC(CC(OC(=O)CC(=O)O)CC(O)CC(O)C(C)C(O)/C=C/C1C)CC(O)C2O (centres undefined),53*,15,6,19
Cc1cccc(NC(=O)CN2C(=O)COc3cc(S(=O)(=O)N4CCCC4)ccc32)c1C,21,60*,11,19
O=C(Cn1c(CNC(=O)c2ccccc2)nc2ccccc21)Nc1ccc(F)cc1,37*,78*,23,88*
COc1ccc(NC(=O)c2ccc3[nH]c4c(c3c2)CC(C)CC4)cc1 (centres undefined),2,-3,5,31*
Cc1cc(OCC(=O)Nc2ccccc2)nc(N2CCCC(C)C2)n1 (centres undefined),2,14,-1,31*
COc1ccc(Cn2cc(-c3ccc(Cl)cc3)cc(C#N)c2=O)cc1,17,42*,16,14
CC(C)=CCC/C(C)=C/C[C@]1(O)C(=O)c2cc(O)cc(O)c2C(=O)[C@@]1(Cl)CC=C(C)C,20,9,14,50*
Cc1cccc(N2CCN(C(=O)c3cn(C)c4ccc(S(=O)(=O)N5CCCCCC5)cc4c3=O)CC2C)c1 (centres undefined),-1,7,-1,9
O=C1N(c2ccccc2)C2CS(=O)(=O)CC2N1c1ccc(F)cc1 (centres undefined),3,8,5,7
O=S1(=O)CCN(Cc2cccnc2)c2c(Oc3ccccc3)nc(F)c(Cl)c21,13,11,1,16
CC(=O)Nc1cccc(NC(=O)Cn2ccc3cc(Br)ccc32)c1,62*,54*,33*,61*
O=C(Nc1sc2c(c1-c1nc3ccccc3[nH]1)CCCC2)C1CC(=O)N(Cc2ccccc2)C1 (centres undefined),-14,-73,-16,38*
O=C1CN(C(=O)c2ccc(N3CCC(Cc4ccccc4)CC3)nn2)CCN1,13,3,11,-27
Cc1ccc(NC(=O)Cn2c(-c3nc(C)no3)cccc2=O)c(C)c1,11,-24,-7,.
Cc1cc2ccccc2n1CCNS(=O)(=O)c1ccc([N+](=O)[O-])cc1,15,-63,-17,17
NS(=O)(=O)c1cccc(NCc2nc3scc(-c4ccccc4)c3c(=O)[nH]2)c1,48*,32*,10,43*
SMILES,USP28 inh,USP30 inh,OTUD3 block,USP17 block
O=C(Nc1cnn(-c2ncc(N3CCCCC3)cn2)c1)C1CCCO1 (centres undefined),-25,-88,-23,-3
O=C(COc1cccc(C(=O)NCc2ccccc2)c1)Nc1ccc(Oc2ccccc2)cc1,20,56*,40*,40*
C=C1CCC[C@]2(C)C[C@H]3OC(=O)C(CN(C)CC(O)c4ccc(O)cc4)[C@H]3CC12 (some centres undefined),-7,11,-2,-7
CCn1c(=O)c(=O)[nH]c2cc(C(=O)Nc3cccc(-c4csc(C)n4)c3)ccc21,75*,-14,-3,58*
COc1ccc(CCNC(=O)CCCCn2c(=O)c3ccccc3n(Cc3cccc(F)c3)c2=O)cc1OC,9,55*,19,60*
COc1ccc(Br)c(C(=O)NCC2(O)CCc3ccccc32)c1 (centres undefined),3,-2,9,-4
COc1cccc(CC(=O)Nc2cc(F)c3nc(N4CCOCC4)ccc3c2)c1,36*,-96,-15,58*
N#Cc1ccccc1OCC(=O)NCc1ccc2c(c1)OCO2,-11,-20,-12,-13
c1ccc(-n2c(SCCc3ccncc3)nnc2N2CCOCC2)cc1,11,42*,17,19
